Screening results deposited in PubChem BioAssay by National Center for Advancing Translational Sciences (NCATS).
NPC1 prom act – qHTS Assay for NPC1 Promoter Activators; Huh7 NPC1 promoter luciferase reporter, 24 h; Potency, µM (top dose mostly 9.22 µM), for the others: at the highest dose activation, actives largely listed as activators; 320,000 tested, 2.4% active; also: % of control where 0% means no effect; nearly all actives have a fitted effect of over 60% in size
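In 1536-well qHTS, Huh7 cells harboring an NPC1 promoter–luciferase construct received compound for 24 h; activation was quantified by luminescence following luciferase reagent addition.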
Rab9 prom act – qHTS Assay for Rab9 Promoter Activators; Huh7 Rab9 promoter-luciferase reporter, luminescence, 24 h; Potency, µM (top dose mostly 9.22 µM), for the others: at the top dose activation, negative = inhibition, most hits filed as activators; 320,000 tested, 2.8% active; also: % of control where 0% means no effect; nearly all actives have a fitted effect of over 60% in size
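Promoter activation is measured as luciferase luminescence in Huh7 cells stably transfected with a Rab9 promoter–luciferase construct, following 24 h compound exposure at 37 °C and 10 min reagent incubation at ambient temperature.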
ELG1 genotox – qHTS screen for small molecules that induce genotoxicity in human embryonic kidney (HEK293T) cells expressing luciferase-tagged ELG1 | HEK293T ELG1-luciferase reporter, luminescence, 16 h | Potency, µM (titrated, usually from 46 µM), inactives show at the highest dose activity change, positive = activation, usual class: activators | 330,000 tested, 1.3% active | AID 504466, 2011; also: % of control where 0% means no effect; nearly all actives have a fitted effect of over 60% in size
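Quantitative HTS format in 1536-well plates. HEK293T ELG1-luciferase reporter cells receive test compound and are incubated 16 hr at 37 °C, 5% CO2; ONE-Glo added, 30 min room temperature, then luminescence read.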
KinaseGlo FLuc – Counterscreen for Luciferase (Kinase-Glo TM) Inhibition. Luciferin 4-monooxygenase (Photuris pensylvanica), Q27757. Kinase-Glo luciferase, ATP luminescence, 8 min. Potency, µM (series often up to 38.3 µM), without a hit: at the highest dose activity change, negative = inhibition, most hits filed as inhibitors. 200,000 tested, 0.28% active. AID 1379, 2008; also: % is scaled to controls: 0 for no effect and ±100 for the full control effect; nearly all actives have a fitted effect of over 60% in size
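Recombinant Kinase-Glo luciferase, 10 uM ATP (linear range), luciferin; imidazole pH 7.2 / KCl / MgCl2 / Tween / BSA buffer; 8 min RT; luminescence.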
FLuc counter – qHTS profiling assay for firefly luciferase inhibitor/activator using purifed enzyme and Km concentrations of substrates (counterscreen for miR-21 project) | Potency, µM (titrated, usually from 57.5 µM), for the others: at the highest dose activity change, negative = inhibition, usual class: inhibitors | Luciferin 4-monooxygenase (Photinus pyralis), P08659 | purified FLuc, Km substrates, luminescence inhibition | 360,000 tested, 6.9% active;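 also: plate controls were vehicle for no effect and reference inhibitor for full effect; nearly all actives have a fitted effect of over 55% in size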
Target sequence (P08659 whole entry, looked up): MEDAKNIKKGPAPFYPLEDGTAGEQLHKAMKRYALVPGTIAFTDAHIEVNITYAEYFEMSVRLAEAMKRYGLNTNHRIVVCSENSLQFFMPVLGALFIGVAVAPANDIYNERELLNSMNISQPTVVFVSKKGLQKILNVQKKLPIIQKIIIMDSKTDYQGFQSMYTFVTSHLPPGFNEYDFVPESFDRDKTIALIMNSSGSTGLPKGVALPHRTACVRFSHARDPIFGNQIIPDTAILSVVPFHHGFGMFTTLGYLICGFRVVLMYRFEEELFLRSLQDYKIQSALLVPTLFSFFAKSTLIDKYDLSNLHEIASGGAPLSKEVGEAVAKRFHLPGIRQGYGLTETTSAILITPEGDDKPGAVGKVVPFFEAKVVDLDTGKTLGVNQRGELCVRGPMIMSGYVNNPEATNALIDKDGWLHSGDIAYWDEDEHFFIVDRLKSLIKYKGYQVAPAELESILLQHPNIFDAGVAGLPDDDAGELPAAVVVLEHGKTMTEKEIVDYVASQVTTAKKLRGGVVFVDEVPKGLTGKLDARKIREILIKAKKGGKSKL
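Purified P. pyralis luciferase (10nM final) with 10uM D-luciferin and 10uM ATP (Km levels) in 50mM Tris acetate pH 7.5, 10mM Mg acetate, 0.01% Tween-20, 0.05% BSA; qHTS 6-point titration, ~60 µM downward; luminescence read.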
SMN2 splice up – qHTS Assay for Enhancers of SMN2 Splice Variant Expression; HEK293 SMN2-luciferase splicing reporter, luminescence, 30-36 h; 210,000 tested, 2.8% active; Potency, µM (series often up to 46.1 µM), without a hit: at the top dose activity change, positive = activation, usual class: activators; also: % of control where 0% means no effect; nearly all actives have a fitted effect of over 55% in size
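qHTS luciferase splicing reporter: luminescence rises when SMN2 exon 7 is included in transfected HEK293 cells. Compound exposure lasted 30-36 h at 37C, with 4.5 mM final sodium butyrate as control, followed by a ONE-Glo read.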
* = called active by the depositor; ? = inconclusive; · = not tested or not shown; [ ] = another dose, or the depositor's remark. A selection: hits, their analogues and other compounds. The true share with any hit is near 7.5%. Calls follow the shape of the dose curve; as a rule, active = well fitted curve in the direction sought with a large enough effect; inconclusive = small, poorly fitted or top-dose-only effect, or another doubt; inactive = no such curve, though single readings can be large; an effect the other way counts as inactive or inconclusive. Potency is read from the fitted curve at half-maximal effect.

SMILES	NPC1 prom act	Rab9 prom act	ELG1 genotox	KinaseGlo FLuc	FLuc counter	SMN2 splice up
O=C(COc1ccc2ccccc2c1)Nc1ccncc1	2%	-12%	-2%	1%	9.5µM*	·
CCOc1ccc(NC(=O)CC2CC(C)(C)OC2=O)cc1 (stereo not drawn)	0%	1%	1%	-4%	-2%	-3%
Cc1cccc(-c2nc(C#N)c(NC3CCCCC3)o2)c1	2.5µM*	1.8µM*	?	-1%	7.6µM*	10µM*
CS(=O)(=O)N(CC(=O)Nc1ccc(Br)cc1)c1ccccc1Br	·	·	·	·	-14%	·
CC=CC1=C(C(=O)O)N2C(=O)[C@H](NC(=O)[C@H](N)c3ccc(O)cc3)[C@@H]2SC1	·	·	·	1%[39.9 µM]	·	·
C(=C/c1nccc2c1[nH]c1ccccc12)/c1ccc2c(c1)OCO2	?	27%	?	-14%	3µM*	11%
CCOc1ccc(C(=O)Nc2cccc(-c3ccc(N4CCOCC4)nn3)c2)cc1OCC	?	4µM*	3%	·	1.2µM*	·
COc1ccc2nc(SCC(C)=O)c(C#N)cc2c1	?	1µM*	2.1µM*	-5%	1.1µM*	2µM*
CCCc1cc(C(=O)Nc2ccc(C)cc2)no1	?	4.5µM*	?	-2%	3.4µM*	8%
Cc1cc2cc(CCNC(=O)c3cccs3)c(=O)[nH]c2cc1C	2.8µM*	3.2µM*	?	0%	13µM*	13µM*
O=C(c1ccc2c(c1)N(Cc1ccccc1)C(=O)c1ccccc1S2(=O)=O)N1CCN(c2ccccc2)CC1	·	·	·	·	-5%	2%
CCc1ccc(CNCc2c(C(=O)O)c(C)n(Cc3c(F)cccc3Cl)c2C)cc1	·	·	·	·	-13%	-8%
Cc1ccc(OC(=O)CSc2nnc(-c3ccc4c(c3)OCO4)o2)c(C)c1	·	·	·	·	-6%	·
Cc1ccc(C)c(NC(=O)CCc2nc(-c3ccc(C(C)(C)C)cc3)no2)c1	·	·	·	·	2.1µM*	-9%
COc1ccccc1Nc1cc(C(=O)NC2CCCC2)c2ccccc2n1	1%	0%	1%	·	12µM*	-6%
Cc1ccc2cc(CN(CCN(C)C)C(=O)Nc3ccc(Cl)cc3)c(=O)[nH]c2c1	0%	2%	-1%	1%	11µM*	·
O=C1CCCC(O)=C1N=Nc1ccc(Cl)c(Cl)c1	-1%	4%	5%	-8%	?	-4%
Cc1cccc(C(=O)NNC(=O)c2ccc(Cl)cc2)c1O	?	?	9.2µM*	0%	11µM*	16µM*
O=C1Nc2ccccc2N(O)N1c1cc(-c2cccc(Cl)c2)no1	3%	12%	1%	14%	21µM*	·
O=C(CC1CCCC1)Nc1ccc(Br)cc1	?	?	?	·	17µM*	·
Cc1cc(C(F)(F)F)n2ncc(-c3ccc(F)cc3)c2n1	-2%	-6%	3%	-3%	0%	-20%
O=C1c2ccccc2C(=O)N1OCc1ccccc1[N+](=O)[O-]	-1%	-3%	-1%	-3%	17µM*	1%
COc1ccc(NC(=O)CSC2=Nc3ccccc3N=C(c3ccc(F)cc3)C2)cc1OC	·	·	·	·	-2%	·
COc1cc(NC(=O)c2cc3ccccc3cc2O)c(OC)cc1Cl	?	-7%	-6%	·	9.5µM*	·
O=C(OCc1ccccc1)c1ccc(-c2nnn(Cc3ccccc3F)n2)cc1	·	·	·	·	-5%	4%
SMILES	NPC1 prom act	Rab9 prom act	ELG1 genotox	KinaseGlo FLuc	FLuc counter	SMN2 splice up
CC(C)c1ccc(OCc2ccc(C(=O)NN3CCN(C)CC3)o2)cc1	2.2µM*	2.5µM*	?	4%	?	14µM*
CC(C)Oc1ccccc1-c1nc(SCC(=O)c2ccc(F)cc2)n[nH]1	·	·	·	·	-13%	0%
CC(=O)c1cccc(NC(=O)CSc2nnc3ccc(-c4ccc(C)cc4)nn23)c1	·	·	·	·	-5%	·
COc1ccccc1NC(=O)CSc1nc(SC)ns1	5%	19%	11%	·	-5%	·
CCOC(=O)c1ccc(NC(=O)CC2C(=O)N(c3cccc(C)c3)C(=O)N2CCOC)cc1 (stereo not drawn)	·	·	·	·	-3%	11%
CN1CCN(c2ccc(NC(=O)c3ccc(-c4ccc(Br)cc4)o3)cc2)CC1	1%	6%	-2%	-1%	?	-63%
CN(C(=O)CSc1nc2ccccc2n1CC(=O)N(C)C1CCCCC1)c1ccccc1	·	·	·	·	-3%	·
COc1ccccc1CCNC(=O)C(=O)c1cn(CC(=O)N2CCCC2)c2ccccc12	23%	26%	2%	·	11µM*	·
Cc1c(C(=O)N(CCO)Cc2ccccc2)oc2c(F)cccc12	?	?	?	·	17µM*	·
Cc1cc(-c2ccc(N=Nc3c(S(=O)(=O)O)cc4cc(S(=O)(=O)O)cc(N)c4c3O)c(C)c2)ccc1N=Nc1c(S(=O)(=O)O)cc2cc(S(=O)(=O)O)cc(N)c2c1O	-13%	-12%	-44%	·	21µM*	·
CC(=O)Nc1ccc(C(=O)c2ccccc2)cc1	0%	23%	17%	·	-7%	·
Cc1cccc(N(CC(=O)NCCc2ccccc2)S(=O)(=O)c2ccccc2)c1C	·	·	·	·	-2%	-14%
O/N=C/c1cc(Br)ccc1OCc1cccc(F)c1	3%	3%	-1%	0%	?	-17%
CCOC(=O)c1c(S(=O)(=O)NCC(=O)N2CCN(c3cccc(Cl)c3)CC2)c(C)n(C)c1C	·	·	·	·	-7%	·
Clc1ccc(Cn2nc(-c3ccccc3)nc2-c2ccccc2)cc1	22%	23%	11%	-5%	15µM*	?
CCc1nnc(NC(=O)c2sc3nc4c(cc3c2N)CCCCC4)s1	2.2µM*	1.6µM*	?	-1%	1.7µM*	8.9µM*
C#CCSc1nnc(-c2sc(-c3ccccc3)nc2C)n1C	5%	16%	1%	1%	?	-18%
N#C/C(=C\c1ccc(-c2ccc(Cl)c(C(=O)O)c2)o1)c1nc2ccccc2[nH]1	8%	15%	·	·	6µM*	2%
Cc1ccc(NC(=O)CN(C)S(=O)(=O)c2ccc3c(c2)n(C)c(=O)c(=O)n3C)cc1F	·	·	·	·	0%	-7%
O=[N+]([O-])c1ccc2nc(NS(=O)(=O)c3ccccc3[N+](=O)[O-])sc2c1	?	19%	6%	·	11µM*	·
CC1=NOC(=O)/C1=C\c1ccc(-c2ccc(Cl)c(C(=O)O)c2)o1	1%	2%	-2%	-5%	19µM*	-2%
